# Compound activity as filed in PubChem.
# In the library only some 4.3% were active in any assay of this set; here they are far more common.
# uPA generation: blocks generation of uPA at the cell surface | cell surface uPA generation assay, qHTS | Potency, µM (highest dose often 38.3 µM), actives largely listed as inhibitors | actives 0.31% (n = 330,000) | AID 540303; active means well fitted inhibition curve with a large enough effect; inconclusive means small, poorly fitted or top-dose-only effect; inactive means no such curve, though single readings can be large or run the other way; tested in mouse RAW 264.7 cells; further: nearly all actives have a fitted effect of over 55% in size
# Giardia kill: Giardia lamblia killing. Giardia lamblia trophozoite viability. activity change, % at 7.66 µM, hits read low. actives 0.15% (n = 340,000); in the data active means activity change below about -80%; inconclusive means between about -30% and that limit;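 further: parasites exposed to compound for two days anaerobically before the ATP read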
#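 Giardia trophozoites, 100 cells per well, were exposed to compounds for 48 hrs at 37 deg C under anaerobic conditions; viability was then read as ATP content by bioluminescence after 15-30 min at room temperature.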
# MCF10A rereplic: inducers of DNA re-replication in MCF 10A breast cells. MCF 10A DNA re-replication, Hoechst nuclear intensity, 48 h. Potency, µM (titrated, usually from 46.1 µM), usual class: activators. actives 2.9% (n = 350,000). AID 624296; further: nearly all actives have a fitted effect of over 50% in size
# SW480 rerep: induces DNA re-replication in SW480 colon adenocarcinoma cells. SW480 DNA re-replication, Hoechst DNA content imaging, 48 h. Potency, µM (highest dose often 46.1 µM), actives largely listed as activators. actives 1.8% (n = 340,000). AID 624297; further: nearly all actives have a fitted effect of over 55% in size
#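 Treated cells incubate 48 hr (37 C, 5% CO2), are stained 40 min with Hoechst, and nuclear fluorescence is enumerated; a rise in nuclei with high DNA signal marks re-replication.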
# Hits are given with their value; . = inactive; ? = inconclusive; / = no result given; [ ] = dose if it differs, or a comment. Unless noted, the call rests on the fitted dose curve; in most records, active means well fitted activation curve with a large enough effect; inconclusive means small, poorly fitted or top-dose-only effect; inactive means no such curve, though single readings can be large or run the other way.
SMILES,uPA generation,Giardia kill,MCF10A rereplic,SW480 rerep
Cc1ccc2nc(/C(C#N)=C\c3ccc(Oc4ccc(C(F)(F)F)cc4[N+](=O)[O-])cc3)[nH]c2c1,.,.,.,13µM
Oc1ccccc1C1C=C(c2ccc3c(c2)OCO3)NC(c2cccc(Br)c2)N1 (stereo unspecified),/,.,/,/
CCOC(=O)/C=c1/s/c(=C/c2ccc3cc(OC)ccc3c2)c(=O)n1CC(=O)NCC1CCCO1 (stereo unspecified),.,.,?,3.66µM
NC(=S)NN=C1C=CCCC1,.,.,.,.
Cc1ccc(N/C=C/C(=O)c2sc(-c3ccccc3)nc2C)cc1,.,.,9.2µM,.
COc1ccc(OC)c(C2C(C#N)=C(N)Oc3cc(N)ccc32)c1 (stereo unspecified),.,.,.[0.0737 µM],?
O=C(c1ccc(COc2ccccc2Cl)o1)N1CCN(c2ccccc2)CC1,.,.,?,.
Nc1nonc1-c1nc2ccccc2n1CC(=O)Nc1ccccc1,.,.,.,11.6µM
Cc1ccc(-c2cc(C(=O)N/N=C/c3c[nH]c4ccccc34)[nH]n2)cc1,.,.,?,3.3µM
COCCN(C(=S)Nc1cccc(C)c1)C(C)c1cccs1 (stereo unspecified),.,.,.,.
Cc1cc(-c2ccccc2)nc2cc(C(=O)NCCCn3ccnc3)nn12,.,.,.,.
Cc1sc2nc(C(C)C)nc(SCC(=O)N3c4ccccc4CC3C)c2c1C (stereo unspecified),.,.,?,.
CCCOc1c(Br)cc(C2C3=C(CCCC3=O)N(C)C3=C2C(=O)CCC3)cc1OC,.,.,.,?
COC(=O)c1ccc(C2NC(c3ccc4c(c3)OCO4)=CC(c3ccccc3O)N2)cc1 (stereo unspecified),/,.,/,/
Cn1nnnc1Sc1ncnc2scc(-c3ccccc3)c12,.,.,?,16µM
O=C(Nc1cccc(-c2csc(Nc3ccc(Cl)cc3)n2)c1)c1cc([N+](=O)[O-])cc(C(F)(F)F)c1,?,.,9.2µM,.
COc1cc2nc(Cl)nc(N3CCOCC3)c2cc1OC,.,.,.,.
COc1cccc(/C=C2/CCC(CN(C)C)C2=O)c1 (stereo unspecified),.,.,2.3µM,5.8µM
CCOC(=O)c1c(C)[nH]c(C(=O)OCC(=O)NC(C)(C)C)c1C,.,.,?,.
CCN(C[C@H]1N[C@@](Cc2ccccc2)(C(=O)OC)[C@H]2C(=O)N(Cc3ccccc3)C(=O)[C@@H]12)C(=O)C1CCCCC1,.,.,.,?
O=C(c1ccccc1)C1(c2ccccc2)OC1c1ccccc1 (stereo unspecified),.,.,.,.
Fc1ccc(Nc2nc(N3CCOCC3)nc(N3CCOCC3)n2)cc1Cl,.,.,.,18µM
O=C(Oc1c(-c2ccccc2)oc2ccccc2c1=O)c1ccccc1,.,.,?,.
CCOc1ccc(NC(=O)C(Cc2ccccc2)N2C(=O)c3cccc4cccc(c34)C2=O)cc1 (stereo unspecified),.,.,8.2µM,9.2µM
CCc1ccc(S(=O)(=O)/N=C2/C=C(Sc3ncn[nH]3)C(=O)c3ccccc32)cc1,.,.,3.26µM,4.61µM
SMILES,uPA generation,Giardia kill,MCF10A rereplic,SW480 rerep
CC(C(=O)NC1C=CS(=O)(=O)C1)N1C(=O)/C(=C/c2cccc(Cl)c2)SC1=S (stereo unspecified),?,?,?,.
CCN1CCN(Cc2ccc(NC(=O)c3ccc(C)c(NC(=O)c4cncc(-c5cccs5)c4)c3)cc2C(F)(F)F)CC1,1µM,.,5.17µM,?
COc1cc(CNc2ccc(N3CCN(C(C)=O)CC3)cc2)ccc1OCc1ccc(F)cc1,.,.,10µM,.
COc1ccc(-c2cc(C(F)F)n3ncc(C(=O)N4CCc5ccccc5C4)c3n2)cc1,.,.,?,15µM
CCOc1ccc(-n2c(SCC(=O)NC(C)CC)nc3n[nH]c(C)c3c2=N)cc1 (stereo unspecified),.,.,.,.
Cc1cc2c3c([nH]c2cc1S(=O)(=O)N1CCC2(CC1)OCCO2)CC(C)(C)CC3=O,.,.,23.1µM,?
COCCN(C(=O)CCl)C(C(=O)NC1CCCCC1)c1ccccc1C (stereo unspecified),.,.,?,13µM
Cc1ccc(N=C2NC(=O)/C(=C/c3cn(C)c4ccccc34)S2)cc1C,.,.,21µM,?
CN(C)c1ncnc2c1ncn2C1OC(CO)C(O)C1O (stereo unspecified),.,.,?,7.3µM
NC(=O)c1ccc(NC(=O)C#Cc2ccccc2)cc1,.,.,?,15µM
O=C1NC(=Nc2ccc(O)cc2)S/C1=C/c1ccco1,.,.,4.6µM,2.9µM
CC(/C=C1\SC(=Nc2cccnc2)NC1=O)=C\c1ccccc1,.,.,1.6µM,.[9.22 µM]
CC(C)c1nnc(NC(=O)CC(C)c2ccccc2)s1 (stereo unspecified),.,.,.,.
NC(=O)C1CCN(C(=O)c2cc(-c3ccc(Cl)s3)nc3ccccc23)CC1,.,.,?,18µM
O=C(O)c1ccc(S(=O)(=O)NCC2CCCCC2)cc1,.,.,.,.
CCCCOc1ccc(C(=O)NCC(=O)OC2CCOC2=O)cc1 (stereo unspecified),.,.,3.26µM,?
O=C(NCCc1nccs1)C1CCC(=O)N(Cc2cccc(C(F)(F)F)c2)C1 (stereo unspecified),.,.,.,.
O=C(N/N=C/c1cccs1)c1ccccn1,.,.,.,.
O=c1c2ccccc2oc2ccc(C#CC3(O)CCCCC3)cc12,2.8µM,?,?,.
NC(=O)C1CCN(C(=O)c2ccc(Cl)c(S(=O)(=O)N3CCCCCC3)c2)CC1,.,.,.,.
CCOC(=O)c1cnc2ccc(OCC)cc2c1N1CCN(c2ccccc2)CC1,.,.,?,.
Cc1cccc(NC(=O)c2onc3c2CCCC3)c1C,.,.,.,.
O=[N+]([O-])c1cccnc1NCCc1ccccc1,.,.,.,.
O=C(OCN1C(=O)c2ccccc2C1=O)c1cccnc1SC(F)F,.,.,.,.
CCOc1ccc(-n2c(C)cc(C(=O)CCl)c2C)cc1,.,.,12µM,9.2µM
SMILES,uPA generation,Giardia kill,MCF10A rereplic,SW480 rerep
CCc1c(C)nc2ncnn2c1NCCc1ccc(OC)cc1,/,.,2.51µM,5.62µM
Cc1c(C)c2c(c(C)c1O)CC[C@@](C)(CCC[C@@H](C)CCC[C@@H](C)CCCC(C)C)O2,/,/,.,.
O=C(O)Cn1c(CCS(=O)(=O)c2ccc(Br)cc2)nc2ccccc21,.,.,.,.
O=C(N/N=C\c1c(O)ccc2ccccc12)c1cncc(Br)c1,.,.,14.6µM,?
COc1ccc(N2CCN(C(=O)c3ccc(CS(=O)(=O)c4ccccc4C)o3)CC2)cc1,.,.,.,.
NS(=O)(=O)c1ccc(NC(=O)CCC(=O)O)cc1,/,/,.,.
CN(Cc1ccccc1)C(=O)c1ccc(NC(=O)Cc2ccc(NC(=O)C3CCN(C(=O)c4ccccc4)CC3)cc2)cc1,.,.,?,.
Cc1ccc(NC(=O)CC2OC(=O)c3ccccc32)cc1S(=O)(=O)N1CCOCC1 (stereo unspecified),.,.,.,.
O=C(NCCc1ccccc1)c1cccnc1N1CCCCCC1,.,.,26µM,.
O=C(NCCO)C(=O)Nc1cc2c3c(c1)CC(=O)N3CCC2,.,.,.,.
